From PubChem BioAssay AID651871 (Sanford-Burnham Center for Chemical Genomics, 2012)

Test system: HL-1
Test: protection of cardiomyocytes from stress damage, SAR follow-up, cell-based, panel, H9c2 and HL-1, ATP luminescence, set 2 (AID 651871);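 also: cells exposed to stressor for 2 h before ATP readout; reference of the scale not given here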
Settings: H9c2/HL-1 cardiomyocytes, 2-deoxyglucose stress, with 2-deoxyglucose, run 12, at 19.8 µM (top of the series)

SMILES: COc1ccc2c(c1OC)C(=O)N1c3ccccc3C(=O)N(Cc3cccc(Cl)c3Cl)C21 (stereo unspecified)
- activity (protection/inhibition): 51%
